These results are taken from PubChem BioAssay (NCATS).

Inconclusive results are not listed. The source made the active and inactive calls. Calls come from the whole dose curve; as a rule, active = well fitted cell-killing curve with a large enough effect; inconclusive = small, poorly fitted or top-dose-only effect, or effect the other way; inactive = no such curve, though single readings can be large or run the other way.
Potency is the fitted concentration of half-maximal effect.

This assay can be described thus: Quantitative High-Throughput drug screen in 47 multiple myeloma cell lines against the NCATS MIPE library collection: XG1_PLB cell viability assay (AID 1919866). Note: nearly all actives have a fitted effect of over 35% in size. Conditions: CellTiter-Glo ATP, 48 h; series mostly up to 45.8 µM; viability: at the top concentration. The text has this: PI: Beverly A. Mock Ph.D.
Laboratory of Cancer Biology and Genetics,
Center for Cancer Research, National Cancer Institute,
National Institute of Health, Bethesda, Maryland
Drug resistance and disease progression are common in multiple myeloma (MM) patients, underscoring the need for new therapeutic combinations. […] We hypothesized that effective combinations would reduce MYC expression and enhance p16 activity. […] These preclinical data identify potentially useful drug combinations for evaluation in drug-resistant MM and reveal potential mechanisms of combined drug sensitivity.
Described herein is the primary MIPE qHTS used to cherrypick compounds. Validated compounds were then further tested for potential synergistic activiy.
[1] Peat TJ, Gaikwad SM, Dubois W, Gyabaah-Kessie N, Zhang S, Gorjifard S, Phyo Z, Andres M, Hughitt VK, Simpson RM, Miller MA, Girvin AT, Taylor A, Williams D, D'Antonio N, Zhang Y, Rajagopalan A, Flietner E, Wilson K, Zhang X, Shinn P, Klumpp-Thomas C, McKnight C, Itkin Z, Chen L, Kazandijian D, Zhang J, Michalowski AM, Simmons JK, Keats J, Thomas CJ, Mock BA. Drug combinations identified by high-throughput screening promote cell cycle transition and upregulate Smad pathways in myeloma. Cancer Lett. 2023 Aug 1;568:216284. doi: 10.1016/j.canlet.2023.216284. Epub 2023 Jun 24. PMID: 37356470; PMCID: PMC10408729.
SEQUENCE No. (e.g., 1, 2, 3, etc.); […] (e.g., Cells, Incubation, Reagent, etc.); VALUE and DESCRIPTION.
1; Cells; 5 uL; white, solid bottom 1536-well Greiner assay plate.
2; Compounds; 23 nL; Kalypsis pin tool (Wako USA) equipped with a 1536-well pin head to transfer to the assay plates.
3; Incubation; 48 hours; 37C incubation.
4; Reagent;5uL; CellTiter Glo (Promega).
5; Detector; 425V; Luminescence; Viewlux PerkinElmer.
NOTES (numbers refer to Sequence numbers above)
1. The cell-based screening methods employed in this study were like those previously published. Briefly, the corresponding myeloma cell lines were screened in 1,536-well plates with 500 cells, 5-uL per well for inhibition of cell viability (assessed by measuring ATP levels with CellTiterGlo).
2. NCATS MIPE 4.0 library of approved and investigational drugs were added using the Kalypsis pin tool. Wells treated with DMSO only for 100% viability and media only for 0% viability were used as controls.
3. The assay plates were covered and incubated for 48 hours in a 37C, 5% CO2 incubator with controlled humidity.
4. After 48 hours, CellTilter-GloTM luminescent substrate mix (Promega) reagent was added to the assay plate and plates we incubated for 5 min at room temperature.
5. Signal was measured as median relative luminescence units on a ViewLux (PerkinElmer) multiplate reader.
[1] Heske CM, Davis MI, Baumgart JT, Wilson K, Gormally MV, Chen L, Zhang X, Ceribelli M, Duveau DY, Guha R, Ferrer M, Arnaldez FI, Ji J, Tran HL, Zhang Y, Mendoza A, Helman LJ, Thomas CJ. Matrix Screen Identifies Synergistic Combination of PARP Inhibitors and Nicotinamide Phosphoribosyltransferase (NAMPT) Inhibitors in Ewing Sarcoma. Clin Cancer Res. 2017 Dec 1;23(23):7301-7311. doi: 10.1158/1078-0432.CCR-17-1121. Epub 2017 Sep 12. PMID: 28899971; PMCID: PMC6636827.
Turning to `C1=CCOCc2cc(ccc2OCCN2CCCC2)Nc2nccc(n2)-c2cccc(c2)OCC1`, the Potency was 2640 nM (active).

For `C[C@@]12O[C@@H](C[C@]1(O)CO)n1c3ccccc3c3c4c(c5c6ccccc6n2c5c31)CNC4=O`, the Potency was 132 nM (active).

Consider `CNC(=O)c1c(F)cccc1Nc1nc(Nc2cc3c(cc2OC)CCN3C(=O)CN(C)C)nc2[nH]ccc12`, for which the Potency is 2350 nM (active).

As to `Cc1cn(-c2cc(NC(=O)c3ccc(C)c(Nc4nccc(-c5cccnc5)n4)c3)cc(C(F)(F)F)c2)cn1`, the viability – broadly, a read-out of living cells in per cent, often relative to untreated cells – is 113% (inactive).

Turning to `COc1cc(OC2CCN(C)CC2)ccc1Nc1ncc2c(n1)n(C1CCCC1)c(=O)n2C`, the Potency is 4690 nM (active).

For `C=CC(=O)Nc1cc2c(Nc3ccc(F)c(Cl)c3)ncnc2cc1OCCCN1CCOCC1`, the Potency was 2640 nM (active).

`CC[C@@H]1C(=O)N(C)c2cnc(Nc3ccc(C(=O)NC4CCN(C)CC4)cc3OC)nc2N1C1CCCC1`: the Potency is 8.3 nM (active).

Take `CCCCOc1c(C(=O)c2c(F)cc(C)cc2F)cnc2n[nH]cc12`: the Potency was 2960 nM (active).

Regarding `COc1ccc2c(c1)CC[C@@H](CN(C)CC(=O)O)[C@H]2c1ccccc1`, the Potency was 833 nM (active).

As to `CC(NCc1ccc2c(c1)nc(NC(=O)c1ccc(-c3cn[nH]c3)s1)n2CC(C)(C)O)C(C)(C)C` (stereo not given), the Potency is 372 nM (active).

As to `C[C@@H](Oc1cc(-c2cnn(C3CCNCC3)c2)cnc1N)c1c(Cl)ccc(F)c1Cl`, the Potency is 4690 nM (active).

As for `CN1CCN(Cc2ccc(NC(=O)Nc3ccc(Oc4cc(NC(=O)C5CC5)ncn4)cc3)cc2C(F)(F)F)CC1`, the Potency is 187 nM (active).

On to `Nc1nc(NCCNc2ncc(-n3ccnc3)c(-c3ccc(Cl)cc3Cl)n2)ccc1[N+](=O)[O-]`, for which the Potency is 6620 nM (active).

Consider `O=C1CCC[C@@H]2[C@H]3CCC[N+]4([O-])CCC[C@@H](CN12)[C@@H]34` (stereo not given in full), for which the “viability” value is 100% (inactive).

Consider `Cc1ccc(-c2ncn(-c3ccc(Nc4nccc(-c5cccc(N6CCOCC6)c5)n4)cc3)n2)cn1`, for which the Potency was 93.5 nM (active).

As for `Cn1c2ccccc2c2c3c(c4c5ccccc5n(CCC#N)c4c21)CNC3=O`, the Potency was 2350 nM (active).

As for `CC(C)CC(=O)Nc1n[nH]c2c1CN(C(=O)C1CCN(C)CC1)C2(C)C`, the Potency is 1660 nM (active).

For `CC(=O)OCC(=O)[C@@]1(O)[C@H](C)C[C@H]2[C@@H]3C=C(C)C4=Cc5c(cnn5-c5ccccc5)C[C@]4(C)[C@@H]3[C@@H](O)C[C@@]21C`, the Potency is 5260 nM (active).

For `CCN(CC)CCNC(=O)c1ccc2nc(-c3ccccc3)c(-c3ccc(CN4CCC(n5c(=O)[nH]c6ccccc65)CC4)cc3)nc2c1`, the Potency is 590 nM (active).

Consider `COc1cc(C(C)C)c2c(c1)S(=O)(=O)N(COc1cc(=O)n3cccc(OCCN4CCCCC4)c3n1)C2=O`, for which the Potency is 2090 nM (active).

As for `O=C(CCCCCCNC(=O)c1cnc(N(c2ccccc2)c2ccccc2)nc1)NO`, the Potency is 9350 nM (active).

In the case of `CC(C)c1ccc(Cn2ccc3c4c(N)nc(NC5CC5)nc4ccc32)cc1`, the Potency is 743 nM (active).

Take `COc1cccc2nc(-c3cccs3)nc(NN3C(=O)C=C(C)C3=O)c12`: the Potency is 26.4 nM (active).

`Cc1nc2cnc3ccc(C#Cc4cccnc4)cc3c2n1-c1ccc(C(C)(C)C#N)cc1`: the Potency is 10.5 nM (active).

For the compound `Nc1cc(C(F)(F)F)c(-c2cc(N3CCOCC3)nc(N3CCOCC3)n2)cn1`, the Potency was 469 nM (active).

With `COc1cc(-c2nn(C3CCC(N4CCN(C(C)=O)CC4)CC3)c3ncnc(N)c23)ccc1NC(=O)c1cc2ccccc2n1C` (stereo not given), the Potency is 332 nM (active).

As to `COc1cc(=C2C=c3ccccc3=N2)[nH]c1=Cc1[nH]c(C)cc1C`, the Potency is 2090 nM (active).

`CC[C@@]1(O)C(=O)OCc2c1cc1n(c2=O)Cc2cc3cc(O)ccc3nc2-1`: the Potency is 66.2 nM (active).

Take `NC(=O)c1c(OCc2c(F)cc(Br)cc2F)nsc1NC(=O)NCCCCN1CCCC1`: the Potency is 8330 nM (active).

Regarding `CNC(=O)c1ccc(N2C(=S)N(c3cnc(C#N)c(C(F)(F)F)c3)C(=O)C23CCC3)cc1F`, the Potency was 264 nM (active).

For `O=C(O)Cn1nnc(-c2cc(N3CCC(Oc4cc(F)ccc4Br)CC3)no2)n1`, the “viability” value is 105% (inactive).

On to `CCn1cc(-c2ccnc3[nH]c(-c4cccc(CN(C)C)c4)cc23)c(-c2ccc(NC(=O)N(C)C)cc2)n1`, for which the Potency was 1180 nM (active).

Regarding `COc1cc2ncnc(Nc3ccc(F)c(Cl)c3)c2cc1NC(=O)C=CCN1CCCCC1`, the Potency was 4180 nM (active).

As to `CCC[C@H](NC(=O)C(C#N)=Cc1cccc(Br)n1)c1ccccc1`, the Potency was 1660 nM (active).

For the compound `O=C(O)c1ccc2c(c1)nc(Nc1cccc(Cl)c1)c1ccncc12`, the Potency was 4180 nM (active).

As to `COc1cc(Nc2ncc(F)c(Nc3ccc4c(n3)N(COP(=O)(O)O)C(=O)C(C)(C)O4)n2)cc(OC)c1OC`, the Potency was 662 nM (active).

Consider `OCc1ccc(-c2ccc(-c3ccc(CO)s3)o2)s1`, for which the Potency was 6620 nM (active).

Take `Cc1cc(Nc2cc(CN3CCOCC3)c3nc(C)c(Cc4ccc(Cl)cc4F)n3n2)n[nH]1`: the Potency was 833 nM (active).

In the case of `CC(C)c1cnn2c(NCc3ccccc3)cc(N[C@@H](CO)[C@H](O)CO)nc12`, the Potency was 264 nM (active).

For `Cc1cccc(C=NNc2cc(N3CCOCC3)nc(OCCc3ccccn3)n2)c1`, the Potency was 23500 nM (active).
